{
  "source": "PubChem BioAssay AID1159580",
  "about": "(chemical genetic matrix, 2015)",
  "experiment": "chemical genetic growth profiling, strain panel (AID 1159580);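 note: tested at 20 µM; growth read once vehicle control cultures reached saturation at 30 °C; 1 = growth at the plate median or of vehicle wells; lower values mean less growth of the strain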",
  "conditions": "growth OD",
  "note": "In all, about 5,500 compounds went through this assay and about 2,000 (36%) were called active. About 18% were inconclusive and are not listed. The list shows a part of the results. Values without a mark were called inactive. Cut-off read from the data, not from the text of the source: active = normalized growth mostly below about 0.91 (no sharp cut-off); inconclusive = no clear call, values can overlap the other calls; inactive = mostly above about 0.92.",
  "data": [
    {"smiles": "COc1cc(O)c(C(=O)O)c(O)c1", "values": [
      {"measurement": "normalized growth", "setting": "S. cerevisiae deletion strains, locus YJR075W, strain HOC1, stronger effect = lower value", "value": 1},
      {"measurement": "normalized growth", "setting": "S. cerevisiae deletion strains, locus YKL009W, strain mrt4, stronger effect = lower value", "value": 1.01},
      {"measurement": "normalized growth", "setting": "S. cerevisiae deletion strains, locus YKL068W, stronger effect = lower value", "value": 0.954},
      {"measurement": "normalized growth", "setting": "S. cerevisiae deletion strains, locus YKL085W, strain MDH1 (second series), stronger effect = lower value", "value": 0.961},
      {"measurement": "normalized growth", "setting": "S. cerevisiae deletion strains, locus YKL085W, strain MDH1, stronger effect = lower value", "value": 0.961},
      {"measurement": "normalized growth", "setting": "S. cerevisiae deletion strains, locus YKL160W, strain elf1, stronger effect = lower value", "value": 1},
      {"measurement": "normalized growth", "setting": "S. cerevisiae deletion strains, locus YKL190W, strain CNB1, stronger effect = lower value", "value": 1.01},
      {"measurement": "normalized growth", "setting": "S. cerevisiae deletion strains, locus YKR001C, strain vps1, stronger effect = lower value", "value": 1.02},
      {"measurement": "normalized growth", "setting": "S. cerevisiae deletion strains, locus YKR026C, strain gcn3, stronger effect = lower value", "value": 0.986},
      {"measurement": "normalized growth", "setting": "S. cerevisiae deletion strains, locus YKR091W, strain srl3, stronger effect = lower value", "value": 0.991},
      {"measurement": "normalized growth", "setting": "S. cerevisiae deletion strains, locus YLL001W, strain dnm1, stronger effect = lower value", "value": 0.981},
      {"measurement": "normalized growth", "setting": "S. cerevisiae deletion strains, locus YLL026W, stronger effect = lower value", "value": 1},
      {"measurement": "normalized growth", "setting": "S. cerevisiae deletion strains, locus YLL041C, strain sdh2, stronger effect = lower value", "value": 0.986},
      {"measurement": "normalized growth", "setting": "S. cerevisiae deletion strains, locus YLR027C, strain aat2, stronger effect = lower value", "value": 0.983},
      {"measurement": "normalized growth", "setting": "S. cerevisiae deletion strains, locus YLR039C, strain RIC1, stronger effect = lower value", "value": 1.06},
      {"measurement": "normalized growth", "setting": "S. cerevisiae deletion strains, locus YLR058C, strain SHM2, stronger effect = lower value", "value": 1},
      {"measurement": "normalized growth", "setting": "S. cerevisiae deletion strains, locus YLR102C, strain apc9, stronger effect = lower value", "value": 0.997},
      {"measurement": "normalized growth", "setting": "S. cerevisiae deletion strains, locus YLR113W, strain HOG1, stronger effect = lower value", "value": "0.83 (active)"},
      {"measurement": "normalized growth", "setting": "S. cerevisiae deletion strains, locus YLR221C, strain rsa3, stronger effect = lower value", "value": 1},
      {"measurement": "normalized growth", "setting": "S. cerevisiae deletion strains, locus YLR258W, strain gsy2, stronger effect = lower value", "value": 0.998},
      {"measurement": "normalized growth", "setting": "S. cerevisiae deletion strains, locus YLR262C, strain YPT6 (second series), stronger effect = lower value", "value": 1.02},
      {"measurement": "normalized growth", "setting": "S. cerevisiae deletion strains, locus YLR262C, strain YPT6, stronger effect = lower value", "value": 1.02},
      {"measurement": "normalized growth", "setting": "S. cerevisiae deletion strains, locus YLR268W, strain sec22, stronger effect = lower value", "value": 0.995},
      {"measurement": "normalized growth", "setting": "S. cerevisiae deletion strains, locus YLR320W, strain mms22, stronger effect = lower value", "value": 1.01},
      {"measurement": "normalized growth", "setting": "S. cerevisiae deletion strains, locus YLR330W, strain CHS5, stronger effect = lower value", "value": 0.991},
      {"measurement": "normalized growth", "setting": "S. cerevisiae deletion strains, locus YLR342W, strain FKS1 (second series), stronger effect = lower value", "value": 1.06},
      {"measurement": "normalized growth", "setting": "S. cerevisiae deletion strains, locus YLR342W, strain FKS1, stronger effect = lower value", "value": 0.99},
      {"measurement": "normalized growth", "setting": "S. cerevisiae deletion strains, locus YLR357W, strain rsc2, stronger effect = lower value", "value": 1.01},
      {"measurement": "normalized growth", "setting": "S. cerevisiae deletion strains, locus YLR370C, strain arc18, stronger effect = lower value", "value": 0.99},
      {"measurement": "normalized growth", "setting": "S. cerevisiae deletion strains, locus YLR371W, strain rom2, stronger effect = lower value", "value": 0.999},
      {"measurement": "normalized growth", "setting": "S. cerevisiae deletion strains, locus YLR384C, strain iki3, stronger effect = lower value", "value": 0.985},
      {"measurement": "normalized growth", "setting": "S. cerevisiae deletion strains, locus YLR418C, strain cdc73, stronger effect = lower value", "value": 1.01},
      {"measurement": "normalized growth", "setting": "S. cerevisiae deletion strains, locus YML016C, strain PPZ1, stronger effect = lower value", "value": 0.999},
      {"measurement": "normalized growth", "setting": "S. cerevisiae deletion strains, locus YML032C, strain rad52, stronger effect = lower value", "value": 1.04},
      {"measurement": "normalized growth", "setting": "S. cerevisiae deletion strains, locus YML120C, strain ndi1, stronger effect = lower value", "value": 0.998},
      {"measurement": "normalized growth", "setting": "S. cerevisiae deletion strains, locus YML124C, strain tub3, stronger effect = lower value", "value": 0.992},
      {"measurement": "normalized growth", "setting": "S. cerevisiae deletion strains, locus YMR058W, strain fet3, stronger effect = lower value", "value": 0.999},
      {"measurement": "normalized growth", "setting": "S. cerevisiae deletion strains, locus YMR078C, strain ctf18, stronger effect = lower value", "value": 1.01},
      {"measurement": "normalized growth", "setting": "S. cerevisiae deletion strains, locus YMR125W, strain sto1, stronger effect = lower value", "value": 0.973},
      {"measurement": "normalized growth", "setting": "S. cerevisiae deletion strains, locus YMR129W, stronger effect = lower value", "value": 0.986},
      {"measurement": "normalized growth", "setting": "S. cerevisiae deletion strains, locus YMR205C, strain PFK2, stronger effect = lower value", "value": 1.01},
      {"measurement": "normalized growth", "setting": "S. cerevisiae deletion strains, locus YMR223W, strain ubp8, stronger effect = lower value", "value": 1.03},
      {"measurement": "normalized growth", "setting": "S. cerevisiae deletion strains, locus YMR231W, strain pep5, stronger effect = lower value", "value": 0.984},
      {"measurement": "normalized growth", "setting": "S. cerevisiae deletion strains, locus YMR263W, strain SAP30, stronger effect = lower value", "value": 1},
      {"measurement": "normalized growth", "setting": "S. cerevisiae deletion strains, locus YMR307W, strain GAS1, stronger effect = lower value", "value": 1.03},
      {"measurement": "normalized growth", "setting": "S. cerevisiae deletion strains, locus YNL067W, strain RPL9B, stronger effect = lower value", "value": 1},
      {"measurement": "normalized growth", "setting": "S. cerevisiae deletion strains, locus YNL071W, strain lat1, stronger effect = lower value", "value": 0.99},
      {"measurement": "normalized growth", "setting": "S. cerevisiae deletion strains, locus YNL128W, strain TEP1, stronger effect = lower value", "value": 1},
      {"measurement": "normalized growth", "setting": "S. cerevisiae deletion strains, locus YNL153C, strain GIM3, stronger effect = lower value", "value": 0.998},
      {"measurement": "normalized growth", "setting": "S. cerevisiae deletion strains, locus YNL183C, strain NPR1, stronger effect = lower value", "value": 0.84},
      {"measurement": "normalized growth", "setting": "S. cerevisiae deletion strains, locus YNL209W, strain ssb2, stronger effect = lower value", "value": 0.981},
      {"measurement": "normalized growth", "setting": "S. cerevisiae deletion strains, locus YNL233W, strain BNI4, stronger effect = lower value", "value": 1.01},
      {"measurement": "normalized growth", "setting": "S. cerevisiae deletion strains, locus YNL248C, strain rpa49, stronger effect = lower value", "value": 0.992},
      {"measurement": "normalized growth", "setting": "S. cerevisiae deletion strains, locus YNL250W, strain rad50, stronger effect = lower value", "value": 0.97},
      {"measurement": "normalized growth", "setting": "S. cerevisiae deletion strains, locus YNL271C, strain bni1, stronger effect = lower value", "value": 0.945},
      {"measurement": "normalized growth", "setting": "S. cerevisiae deletion strains, locus YNL298W, strain CLA4, stronger effect = lower value", "value": 0.977},
      {"measurement": "normalized growth", "setting": "S. cerevisiae deletion strains, locus YNL307C, strain MCK1, stronger effect = lower value", "value": 1.02},
      {"measurement": "normalized growth", "setting": "S. cerevisiae deletion strains, locus YNL322C, strain KRE1 (second series), stronger effect = lower value", "value": 0.972},
      {"measurement": "normalized growth", "setting": "S. cerevisiae deletion strains, locus YNL322C, strain KRE1, stronger effect = lower value", "value": 0.99},
      {"measurement": "normalized growth", "setting": "S. cerevisiae deletion strains, locus YNR049C, strain mso1, stronger effect = lower value", "value": 0.98},
      {"measurement": "normalized growth", "setting": "S. cerevisiae deletion strains, locus YNR052C, strain pop2, stronger effect = lower value", "value": 1.02},
      {"measurement": "normalized growth", "setting": "S. cerevisiae deletion strains, locus YOL006C, strain TOP1, stronger effect = lower value", "value": 1.04},
      {"measurement": "normalized growth", "setting": "S. cerevisiae deletion strains, locus YOL012C, strain htz1", "value": 0.943},
      {"measurement": "normalized growth", "setting": "S. cerevisiae deletion strains, locus YOL147C, strain pex11, stronger effect = lower value", "value": 1},
      {"measurement": "normalized growth", "setting": "S. cerevisiae deletion strains, locus YOR001W, strain rrp6, stronger effect = lower value", "value": 0.999},
      {"measurement": "normalized growth", "setting": "S. cerevisiae deletion strains, locus YOR061W, strain CKA2, stronger effect = lower value", "value": 1.01},
      {"measurement": "normalized growth", "setting": "S. cerevisiae deletion strains, locus YOR069W, strain VPS5, stronger effect = lower value", "value": 0.993},
      {"measurement": "normalized growth", "setting": "S. cerevisiae deletion strains, locus YOR070C, strain gyp1, stronger effect = lower value", "value": 0.994},
      {"measurement": "normalized growth", "setting": "S. cerevisiae deletion strains, locus YOR080W, strain dia2, stronger effect = lower value", "value": 1},
      {"measurement": "normalized growth", "setting": "S. cerevisiae deletion strains, locus YOR083W, strain WHI5, stronger effect = lower value", "value": 1.01},
      {"measurement": "normalized growth", "setting": "S. cerevisiae deletion strains, locus YOR106W, strain vam3, stronger effect = lower value", "value": 1.01},
      {"measurement": "normalized growth", "setting": "S. cerevisiae deletion strains, locus YOR136W, strain idh2, stronger effect = lower value", "value": 1.03},
      {"measurement": "normalized growth", "setting": "S. cerevisiae deletion strains, locus YOR144C, strain elg1, stronger effect = lower value", "value": 1},
      {"measurement": "normalized growth", "setting": "S. cerevisiae deletion strains, locus YOR184W, strain ser1, stronger effect = lower value", "value": 1.04},
      {"measurement": "normalized growth", "setting": "S. cerevisiae deletion strains, locus YOR231W, strain MKK1, stronger effect = lower value", "value": 0.885},
      {"measurement": "normalized growth", "setting": "S. cerevisiae deletion strains, locus YOR265W, strain rbl2, stronger effect = lower value", "value": 0.997},
      {"measurement": "normalized growth", "setting": "S. cerevisiae deletion strains, locus YOR270C, strain vph1, stronger effect = lower value", "value": 1.02},
      {"measurement": "normalized growth", "setting": "S. cerevisiae deletion strains, locus YOR290C, strain snf2, stronger effect = lower value", "value": 1.01},
      {"measurement": "normalized growth", "setting": "S. cerevisiae deletion strains, locus YOR316C, strain cot1, stronger effect = lower value", "value": 1},
      {"measurement": "normalized growth", "setting": "S. cerevisiae deletion strains, locus YPL051W, strain arl3, stronger effect = lower value", "value": 0.986},
      {"measurement": "normalized growth", "setting": "S. cerevisiae deletion strains, locus YPL055C, strain LGE1, stronger effect = lower value", "value": 1.01},
      {"measurement": "normalized growth", "setting": "S. cerevisiae deletion strains, locus YPL078C, strain atp4, stronger effect = lower value", "value": 0.992},
      {"measurement": "normalized growth", "setting": "S. cerevisiae deletion strains, locus YPL106C, strain sse1, stronger effect = lower value", "value": 0.982},
      {"measurement": "normalized growth", "setting": "S. cerevisiae deletion strains, locus YPL240C, strain hsp82, stronger effect = lower value", "value": 1},
      {"measurement": "normalized growth", "setting": "S. cerevisiae deletion strains, locus YPL241C, strain CIN2, stronger effect = lower value", "value": 0.997},
      {"measurement": "normalized growth", "setting": "S. cerevisiae deletion strains, locus YPL256C, strain CLN2, stronger effect = lower value", "value": "0.824 (active)"},
      {"measurement": "normalized growth", "setting": "S. cerevisiae deletion strains, locus YPR119W, strain clb2, stronger effect = lower value", "value": 0.987},
      {"measurement": "normalized growth", "setting": "S. cerevisiae deletion strains, locus YPR141C, strain kar3, stronger effect = lower value", "value": 0.968},
      {"measurement": "normalized growth", "setting": "S. cerevisiae deletion strains, locus YPR163C, strain tif3, stronger effect = lower value", "value": 1.01},
      {"measurement": "normalized growth", "setting": "S. cerevisiae deletion strains, locus YPR167C, strain met16, stronger effect = lower value", "value": 1},
      {"measurement": "normalized growth", "setting": "S. cerevisiae deletion strains, strain wtn01, stronger effect = lower value", "value": 1.01},
      {"measurement": "normalized growth", "setting": "S. cerevisiae strains, strain wild type, stronger effect = lower value", "value": 1}
    ]}
  ]
}
